Experimental data: PubChem BioAssay (Tox21)
Records with an inconclusive call do not appear. Calls of active or inactive are those of the source. Unless noted, calls follow the shape of the full dose curve. Bridge positions count the residues as written; N and C are the ends. Square brackets hold non-standard residues; d marks the D form. Peptide text beside a SMILES is read from it. hArg = N=C(N)NCCCC[C@H](N)C(=O)O; pGlu = O=C1CC[C@@H](C(=O)O)N1; Mpa = O=C(O)CCS

How the values were obtained:
[1] = biological target: Gonadotropin-releasing hormone receptor (Homo sapiens) (UniProt P30968); experiment: Human gonadotropin-releasing hormone receptor (GnRHR) small molecule agonists, calcium flux assay in GnRHR-HEK293 cells (AID 1920063); also: nearly all actives have a fitted effect of over 35% in size
Sequence of Gonadotropin-releasing hormone receptor (Homo sapiens) (P30968 whole entry, looked up): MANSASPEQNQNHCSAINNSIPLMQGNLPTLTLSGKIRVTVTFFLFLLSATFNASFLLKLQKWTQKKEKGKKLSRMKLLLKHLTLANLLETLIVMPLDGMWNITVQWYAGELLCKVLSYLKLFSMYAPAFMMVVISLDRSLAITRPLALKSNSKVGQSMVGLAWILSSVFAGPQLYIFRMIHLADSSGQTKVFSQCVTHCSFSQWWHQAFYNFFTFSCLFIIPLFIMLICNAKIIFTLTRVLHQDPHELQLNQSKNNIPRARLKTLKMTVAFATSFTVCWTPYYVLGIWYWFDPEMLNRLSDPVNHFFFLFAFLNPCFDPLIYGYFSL
Summary of the method: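 Cells: HEK293 stably expressing human GnRHR. Steps: overnight (18 h) culture, 1 h calcium dye loading at 37 C, compound addition, kinetic fluorescence read at 480/540 nm. Each compound tested at 15 concentrations in triplicate.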

[2] = biological target: KiSS-1 receptor (Homo sapiens) (UniProt Q969F8); experiment: Human kisspeptin (KISS1R) small molecule agonists, calcium flux assay in KISS1R-HEK293 cells (AID 1920064; active = well fitted activation curve with a large enough effect in the repeat runs)
Sequence of KiSS-1 receptor (Homo sapiens) (Q969F8 whole entry, looked up): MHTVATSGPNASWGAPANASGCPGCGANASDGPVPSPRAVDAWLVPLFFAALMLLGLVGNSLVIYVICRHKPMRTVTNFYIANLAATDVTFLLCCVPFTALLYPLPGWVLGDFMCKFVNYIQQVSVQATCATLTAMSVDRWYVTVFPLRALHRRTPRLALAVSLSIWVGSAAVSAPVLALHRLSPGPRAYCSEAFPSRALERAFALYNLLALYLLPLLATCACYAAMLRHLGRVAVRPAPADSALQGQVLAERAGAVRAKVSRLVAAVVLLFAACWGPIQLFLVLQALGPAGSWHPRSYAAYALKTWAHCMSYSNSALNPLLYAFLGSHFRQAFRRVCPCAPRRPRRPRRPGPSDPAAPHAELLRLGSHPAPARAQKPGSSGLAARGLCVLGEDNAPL
Summary of the method: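 Cells plated and incubated 18 h; dye added, 1 h at 37 C; compounds in DMSO pinned in; signal read at 480/540 nm every second for 3 min. Each compound tested at 15 concentrations in triplicate.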

[3] = G protein-coupled receptor (GPCR) small molecule agonists, calcium flux assay: HEK293 wild type cell line counter screen (AID 1920065)
Summary of the method: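 Counter-screen of the Tox21 10K library for non-specific calcium release: dye-loaded cells received compounds in DMSO and were monitored by kinetic fluorescence (480/540 nm, 3 min). Fifteen concentrations, run in triplicate.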

[4] = p53 small molecule agonists, cell-based qHTS assay with human liver microsomes: qHTS cell viability counter screen (AID 1963579); also: nearly all actives have a fitted effect of over 45% in size
Summary of the method: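 HLM-supplemented (0.5 mg/mL final) and NADPH-supplemented (0.5 mg/mL final) p53RE-bla cultures, 4,000 cells per well, were dosed with compounds in DMSO for 16 h at 37 C; luminescent ATP detection (CellTiter-Glo, 30 min, room temperature) quantified surviving cells.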

[5] = p53 small molecule agonists, cell-based qHTS assay with rat liver microsomes: qHTS cell viability counter screen (AID 1963580); also: nearly all actives have a fitted effect of over 45% in size
Summary of the method: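 p53RE-bla HCT-116 cells (4,000/well) rested 5 h at 37 C, then given Tox21 compounds in DMSO with rat liver microsomes (0.5 mg/mL final) plus NADPH (0.5 mg/mL final) for 16 h at 37 C. Viability read by CellTiter-Glo luminescence after 30 min at room temperature.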

[6] = biological target: 5-hydroxytryptamine receptor 2A (Homo sapiens) (UniProt P28223); experiment: 5-hydroxytryptamine receptor 2A (HTR2A) small molecule antagonists, cell-based qHTS assay (AID 1963586); also: nearly all actives have a fitted effect of over 45% in size
Sequence of 5-hydroxytryptamine receptor 2A (Homo sapiens) (P28223 whole entry, looked up): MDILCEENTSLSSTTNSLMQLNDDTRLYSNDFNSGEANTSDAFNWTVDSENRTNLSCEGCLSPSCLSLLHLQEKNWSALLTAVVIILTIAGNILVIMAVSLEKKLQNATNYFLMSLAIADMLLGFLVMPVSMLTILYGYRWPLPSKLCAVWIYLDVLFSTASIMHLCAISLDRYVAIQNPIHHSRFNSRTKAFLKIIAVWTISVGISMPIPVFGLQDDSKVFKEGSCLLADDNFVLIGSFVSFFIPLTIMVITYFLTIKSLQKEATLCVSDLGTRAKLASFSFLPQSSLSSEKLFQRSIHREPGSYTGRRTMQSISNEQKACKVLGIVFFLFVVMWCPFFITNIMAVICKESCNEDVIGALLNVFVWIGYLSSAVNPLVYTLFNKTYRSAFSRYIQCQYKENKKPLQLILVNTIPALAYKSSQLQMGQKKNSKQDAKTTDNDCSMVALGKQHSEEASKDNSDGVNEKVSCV
Summary of the method: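 Antagonist-mode intracellular calcium assay: DOI (4 nM) added after 5 min compound pre-incubation at room temperature to dye-loaded HTR2A-CHO cells. Fluorescence followed for 3 min, sampled every second.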

[7] = biological target: 5-hydroxytryptamine receptor 2A (Homo sapiens) (UniProt P28223); experiment: 5-hydroxytryptamine receptor 2A (HTR2A) small molecule agonists, cell-based qHTS assay (AID 1963587); also: nearly all actives have a fitted effect of over 30% in size; also: potency is read from the fitted curve at half-maximal effect
Summary of the method: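 HTR2A-CHO cells, plated 18 h at 37 C/5% CO2, dye-loaded 1 h at 37 C; compounds in DMSO added by pin tool (agonist mode). Intracellular calcium flux read as kinetic fluorescence on FDSS over 2 min at 1 s intervals.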

[8] = biological target: Muscarinic acetylcholine receptor M1 (Homo sapiens) (UniProt P11229); experiment: Cholinergic receptor muscarinic 1 (CHRM1) small molecule antagonists, cell-based qHTS assay (AID 1963588); also: nearly all actives have a fitted effect of over 40% in size; also: potency is read from the fitted curve at half-maximal effect
Sequence of Muscarinic acetylcholine receptor M1 (Homo sapiens) (P11229 whole entry, looked up): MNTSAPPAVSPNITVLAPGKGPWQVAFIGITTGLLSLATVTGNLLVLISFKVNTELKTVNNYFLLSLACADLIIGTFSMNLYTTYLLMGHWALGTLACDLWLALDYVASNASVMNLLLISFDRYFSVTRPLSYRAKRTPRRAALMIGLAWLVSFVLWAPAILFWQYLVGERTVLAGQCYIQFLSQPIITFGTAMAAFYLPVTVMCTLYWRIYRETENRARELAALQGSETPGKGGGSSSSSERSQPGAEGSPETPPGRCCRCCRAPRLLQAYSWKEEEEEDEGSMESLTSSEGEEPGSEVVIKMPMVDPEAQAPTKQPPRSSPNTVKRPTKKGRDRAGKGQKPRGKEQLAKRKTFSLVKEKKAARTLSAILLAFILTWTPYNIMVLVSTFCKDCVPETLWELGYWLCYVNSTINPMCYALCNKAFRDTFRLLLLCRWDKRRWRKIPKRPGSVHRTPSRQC
Summary of the method: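 CHRM1-CHO calcium-flux assay, antagonist mode. Cells were seeded 18 h, dye-loaded 1 h at 37 C and given compound for 5 min at RT, then acetylcholine was added at 50nM. FDSS fluorescence was read 3 min; 15 concentrations, three runs.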

[9] = cAMP Responsive Elements (CRE) small molecule agonists, cell-based qHTS assay (AID 1963590)
Summary of the method: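 Agonist mode qHTS in CRE-bla HEK 293T cells: compounds dosed from DMSO for 3 h at 37 C/5% CO2, followed by LiveBLAzer B/G FRET substrate for 2 h at room temperature.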

[10] = cAMP Responsive Elements (CRE) small molecule antagonists, cell-based qHTS assay (AID 1963591; active = well fitted inhibition curve with a large enough effect in the signal ratio in the repeat runs, not every such curve was filed as active; the % refers to the signal ratio; also: potency is read from the fitted curve at half-maximal effect)
Summary of the method: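 Antagonist mode: test compounds are co-incubated with the adenylyl cyclase activator NKH477 (0.25 uM final) on CRE-bla HEK293T cells for 3 h at 37 °C, followed by LiveBLAzer substrate loading.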

[11] = biological target: Beta-2 adrenergic receptor (Homo sapiens) (UniProt P07550); experiment: Adrenergic beta2 receptor (ADRB2) small molecule antagonists, cell-based qHTS assay (AID 1963592); also: series mostly up to about 92 µM; nearly all actives have a fitted effect of over 50% in size
Sequence of Beta-2 adrenergic receptor (Homo sapiens) (P07550 whole entry, looked up): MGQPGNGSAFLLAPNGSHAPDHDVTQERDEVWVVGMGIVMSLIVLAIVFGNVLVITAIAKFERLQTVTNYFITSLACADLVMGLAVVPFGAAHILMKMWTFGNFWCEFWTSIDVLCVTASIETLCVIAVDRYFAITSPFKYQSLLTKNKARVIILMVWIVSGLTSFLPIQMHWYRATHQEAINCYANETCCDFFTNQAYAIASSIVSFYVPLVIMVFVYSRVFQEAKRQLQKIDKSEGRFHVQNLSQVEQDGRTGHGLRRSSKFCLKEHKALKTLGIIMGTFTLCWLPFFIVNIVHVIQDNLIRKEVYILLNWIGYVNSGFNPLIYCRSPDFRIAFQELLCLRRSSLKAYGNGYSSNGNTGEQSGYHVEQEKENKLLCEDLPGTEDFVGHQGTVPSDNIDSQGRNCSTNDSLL
Summary of the method: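 Cells (CHO, stable ADRB2 overexpression) incubated 18-20hr at 37C; compounds added from DMSO; agonist mix (1nM isoproterenol, 100uM IBMX, 25uM Ro-20-1724) added; 0.5hr RT; d2-cAMP and anti-cAMP-cryptate added; 1hr RT; 665/615 nm read.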

[12] = biological target: D(2) dopamine receptor (Homo sapiens) (UniProt P14416); experiment: Dopamine D2 receptor (DRD2) small molecule agonists, cell-based qHTS assay (AID 1963594); also: nearly all actives have a fitted effect of over 35% in size
Sequence of D(2) dopamine receptor (Homo sapiens) (P14416 whole entry, looked up): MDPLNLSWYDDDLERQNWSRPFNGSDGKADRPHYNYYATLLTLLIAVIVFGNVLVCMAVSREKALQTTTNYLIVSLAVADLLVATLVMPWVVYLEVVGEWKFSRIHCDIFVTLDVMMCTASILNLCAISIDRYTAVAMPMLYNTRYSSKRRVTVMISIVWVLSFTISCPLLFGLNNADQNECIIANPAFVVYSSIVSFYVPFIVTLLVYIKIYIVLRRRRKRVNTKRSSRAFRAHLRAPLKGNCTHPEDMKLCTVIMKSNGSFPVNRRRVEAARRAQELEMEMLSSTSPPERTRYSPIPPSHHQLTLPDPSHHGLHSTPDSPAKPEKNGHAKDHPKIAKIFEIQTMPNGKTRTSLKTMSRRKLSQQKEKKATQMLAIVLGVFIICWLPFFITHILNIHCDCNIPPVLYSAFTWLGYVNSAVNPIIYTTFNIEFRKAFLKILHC
Summary of the method: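 HEK293 cells stably expressing DRD2 were cultured 24 h at 37 C, then given Ro20-1724 (0.1 mM final) and compounds for 10 min at room temperature. NKH477 (200nM) was then added for 30 min. cAMP was read by HTRF.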

[13] = biological target: D(2) dopamine receptor (Homo sapiens) (UniProt P14416); experiment: Dopamine D2 receptor (DRD2) small molecule antagonists, cell-based qHTS assay (AID 1963595; active = well fitted inhibition curve with a large enough effect in the signal ratio in the repeat runs, with a control signal flat; the % refers to the signal ratio)
Summary of the method: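 HEK293 cells stably expressing DRD2, preincubated with 0.1 mM Ro20-1724 and compounds 10 min, were stimulated with 200 nM NKH477 plus 12 nM quinpirole for 30 min at room temperature; cAMP measured by HTRF (665/620 nm).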

[14] = p53 small molecule agonists, cell-based qHTS assay: qHTS cell viability counter screen (AID 1963581); also: nearly all actives have a fitted effect of over 45% in size
Summary of the method: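 Cells: HCT-116 with p53 response element-driven beta-lactamase. Treatment: 16 h, 37 C, compounds in DMSO. Read: CellTiter-Glo luminescence after 30 min RT.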

[15] = biological target: Muscarinic acetylcholine receptor M1 (Homo sapiens) (UniProt P11229); experiment: Cholinergic receptor muscarinic 1 (CHRM1) small molecule agonists, cell-based qHTS assay (AID 1963589); also: nearly all actives have a fitted effect of over 35% in size
Summary of the method: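 Agonist-mode qHTS in CHO cells stably carrying human muscarinic M1. Intracellular calcium is tracked by fluorescence every second after compound transfer; each compound runs at 15 concentrations in three independent runs.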

[16] = p53 small molecule agonists, cell-based qHTS assay with rat liver microsomes (AID 1963578)
Summary of the method: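 Compound in DMSO added to p53RE-bla cells 5 h post-plating; rat microsomes/NADPH 0.5 mg/mL final; 16 h, 37 C; LiveBLAzer 2 h RT.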

[17] = p53 small molecule agonists, cell-based qHTS assay (AID 1963582; active = well fitted activation curve with a large enough effect in the signal ratio in the repeat runs, not every such curve was filed as active; the % refers to the signal ratio)
Summary of the method: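 Quantitative HTS in p53RE-bla cells: after a 5 h settling period, compounds delivered in DMSO were left on cells for 16 h at 37 C, and reporter induction was measured as fluorescence following 2 h substrate loading.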

[18] = biological target: Beta-2 adrenergic receptor (Homo sapiens) (UniProt P07550); experiment: Adrenergic beta2 receptor (ADRB2) small molecule agonists, cell-based qHTS assay (AID 1963593);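 also: CHO cells stably overexpressing human ADRB2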
Summary of the method: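 CHO cells stably over-expressing ADRB2 were plated overnight at 37C, then dosed with compounds plus a stimulation mix containing 100uM IBMX and 25uM Ro-20-1724 for 0.5hr at room temperature. cAMP was measured by HTRF competition, 1hr.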

[19] = p53 small molecule agonists, cell-based qHTS assay with human liver microsomes (AID 1963577);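 also: p53 response element beta-lactamase reporter cells with liver microsomes plus NADPH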
Summary of the method: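 Reporter activation was measured by LiveBLAzer fluorescence intensity in p53RE-bla cells, which had been exposed to compounds for 16 h at 37 C alongside 0.5 mg/mL human liver microsomes and 0.5 mg/mL NADPH (final concentrations).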
% is scaled to controls: 0 for no effect and ±100 for the full control effect.

CC(=O)[O-].CC(=O)[O-].CC(=O)[O-].[Sb+3]
inactive: activity change [1] 0.655% [at 2.04 µM, stronger effect = higher value] | activation [2] 14% [at 2.72 µM] | activation [3] -0.454% [at 2.04 µM] | activity change, negative = cytotoxicity [4] 0.868% [at 2.33 µM] | activity change, negative = cytotoxicity [5] -3.59% [at 2.33 µM] | activity, negative = inhibition [6] 0.713% [at 2.12 µM] | activation [7] -0.125% [at 2.65 µM] | activity, negative = inhibition [8] 9.52% [at 2.17 µM] | activation [9] -0.0591% [at 3.27 µM] | activity change, negative = inhibition [10] -4.85% [at 3.27 µM] | activity change, negative = inhibition [11] -10.7% [at 3.27 µM] | activation [12] 0.942% [at 3.27 µM] | activity change, negative = inhibition [13] -1.4% [at 3.28 µM]

CCOC(=O)[C@]1(c2ccccc2)Oc2ccccc2[C@@H]1N
active: Potency [8] 8.4 µM
inactive: Potency [1] | Potency [2] | Potency [3] | Potency [4] | Potency [5] | Potency [14] | Potency [7] | Potency [15] | Potency [12]

Cc1ccc(O)cc1C
inactive: Potency [7] | Potency [8] | Potency [15] | Potency [11] | Potency [12] | Potency [13]

CCNC(=O)[C@@H]1CCCN1C(=O)[C@H](CCCN=C(N)N)NC(=O)[C@H](CC(C)C)NC(=O)CNC(=O)[C@H](Cc1ccc(O)cc1)NC(=O)[C@H](CO)NC(=O)[C@H](Cc1c[nH]c2ccccc12)NC(=O)[C@H](Cc1cnc[nH]1)NC(=O)[C@@H]1CCC(=O)N1 ([pGlu]HWSYGLRP-NHEt)
inactive: Potency [6] | Potency [7] | Potency [8] | Potency [15]

O=C(O)CBr
inactive: Potency [1] | Potency [3] | Potency [16] | Potency [4] | Potency [5] | Potency [14] | Potency [17] | Potency [6] | Potency [7] | Potency [8] | Potency [15] | Potency [9] | Potency [11] | Potency [12] | Potency [13]

O=C1Nc2ccc(Cl)cc2C(c2ccccc2)=NC1O (stereo not drawn)
inactive: Potency [1] | Potency [2] | Potency [3] | Potency [14] | Potency [17] | Potency [6] | Potency [7] | Potency [8] | Potency [15] | Potency [9] | Potency [11] | Potency [18] | Potency [12] | Potency [13]

O=[N+]([O-])c1ccccc1Cl
inactive: Potency [6] | Potency [7] | Potency [15] | Potency [11] | Potency [18] | Potency [13]

S=C(SSC(=S)N1CCCCC1)N1CCCCC1
active: Potency [7] 10.7 µM | Potency [10] 1.68 µM
inactive: Potency [1] | Potency [2] | Potency [19] | Potency [16] | Potency [4] | Potency [17] | Potency [6] | Potency [8] | Potency [9] | Potency [18] | Potency [12] | Potency [13]

c1ccccc1
inactive: Potency [19] | Potency [16] | Potency [4] | Potency [5] | Potency [14] | Potency [17]

NC(=O)CC[C@@H]1NC(=O)[C@H](Cc2ccccc2)NC(=O)[C@H](Cc2ccc(O)cc2)NC(=O)CCSSC[C@@H](C(=O)N2CCC[C@H]2C(=O)N[C@@H](CCCN=C(N)N)C(=O)NCC(N)=O)NC(=O)[C@H](CC(N)=O)NC1=O
inactive: Potency [8] | Potency [15]

CCC1(c2cnc[nH]2)Cc2ccccc2C1
inactive: Potency [19] | Potency [16] | Potency [4] | Potency [5] | Potency [14] | Potency [17]

NC(=O)[C@@H]1CSSCCC(=O)N[C@@H](CCCCN=C(N)N)C(=O)NCC(=O)N[C@@H](CC(=O)O)C(=O)N[C@@H](Cc2c[nH]c3ccccc23)C(=O)N2CCC[C@H]2C(=O)N1 ([Mpa][hArg]GDWPC-NH2; disulfide 1-7)
inactive: Potency [6] | Potency [7] | Potency [8]

CC(=O)N[C@@H](CO)C(=O)N[C@@H](CC(=O)O)C(=O)N[C@@H](CCCCN)C(=O)N1CCC[C@H]1C(=O)O (Ac-SDKP-OH)
inactive: Potency [7] | Potency [8] | Potency [15]

C#C[C@]1(O)CC[C@H]2[C@@H]3CCC4=CC(=O)CCC4=C3C=C[C@@]21CC
inactive: Potency [1] | Potency [2] | Potency [3] | Potency [4] | Potency [7] | Potency [8] | Potency [12] | Potency [13]

O=S(=O)(O)c1cc(O)ccc1O
inactive: Potency [4] | Potency [5] | Potency [14]

O=[N+]([O-])c1cccc(CCl)c1
inactive: Potency [1] | Potency [4] | Potency [5] | Potency [14] | Potency [6] | Potency [7] | Potency [15] | Potency [9] | Potency [10] | Potency [11] | Potency [12] | Potency [13]

Oc1ccc(C2(c3ccc(O)cc3)CCCCC2)cc1
inactive: Potency [2] | Potency [3] | Potency [19] | Potency [16] | Potency [5] | Potency [6] | Potency [7] | Potency [8] | Potency [9] | Potency [12] | Potency [13]

O=S(=O)(NS(=O)(=O)C(F)(F)F)C(F)(F)F
inactive: Potency [1] | Potency [2] | Potency [3] | Potency [4] | Potency [5] | Potency [14] | Potency [6] | Potency [7] | Potency [8] | Potency [11] | Potency [18] | Potency [12] | Potency [13]

CC(C)C[C@H](NC(=O)CNC(=O)[C@H](Cc1ccc(O)cc1)NC(=O)[C@H](CO)NC(=O)[C@H](Cc1c[nH]c2ccccc12)NC(=O)[C@H](Cc1cnc[nH]1)NC(=O)[C@@H]1CCC(=O)N1)C(=O)N[C@@H](CCCN=C(N)N)C(=O)N1CCC[C@H]1C(=O)NCC(N)=O (stereo in doubt)
inactive: Potency [6] | Potency [7] | Potency [8] | Potency [15]
